# About 83,000 compounds went through this panel and 20% of them were active in at least one assay; those are over-represented in the sample as a whole.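 The test compound was applied at a single concentration to cells in 96-well plates for 48 hours, and percent growth was recorded.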 A number with no mark means an inactive call. Calls of active or inactive are those of the source. The calls were made as follows: active = growth percent below 10; inactive = the rest.
# Experiments:
# Assay in all cases: NCI-60 one-dose screen, 48 h (100 = growth as untreated, 0 = no growth, -100 = all killed)
# SK-MEL-2 melanoma = conditions: 10 µM unless noted
# SN12C renal = conditions: 10 µM unless noted
# UO-31 renal = conditions: 10 µM unless noted
# TK-10 renal = conditions: 10 µM unless noted
# ACHN renal = conditions: 10 µM unless noted
# CAKI-1 renal = conditions: 10 µM unless noted
# A498 renal = conditions: 10 µM
# CCRF-CEM leukemia = conditions: 10 µM unless noted
# HL-60(TB) leukemia = conditions: 10 µM unless noted
SMILES,growth (SK-MEL-2 melanoma),growth (SN12C renal),growth (UO-31 renal),growth (TK-10 renal),growth (ACHN renal),growth (CAKI-1 renal),growth (A498 renal),growth (CCRF-CEM leukemia),growth (HL-60(TB) leukemia)
N/C(=N\N=C\c1ccc(-c2ccccc2)cc1)N[N+](=O)[O-],47.1%,53.3%,45.2%,44.6%,52.5%,27.5%,5.42% (active),11.9%,–
CCOP(=O)(NC[C@H]1O[C@](O)(CO)[C@@H](O)[C@@H]1O)OCC,98.4%,100%,69.9%,97.2%,103%,–,99.9%,101%,101%
CCCCCCCCCCCCCCCCCCOc1ccccc1COP(=O)(O)OOCC[N+](C)(C)C,35.9%,-6.04% (active),38.5%,3.59% (active),8.89% (active),–,52.6%,-12.8% (active),-42% (active)

# From PubChem BioAssay (NCI)
